Here are results for seven molecules from PubChem BioAssay (EPA / NIEHS).

Test [1] can be described thus: CEETOX_H295R_PROG: CeeTox H295R High-throughput Steroidogenesis Assay for Progesterone (PROG) (AID 2283442). Conditions: actives raise or lower the signal. The gist of the method: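 H295R adrenal cells prestimulated 48 h with 10 uM forskolin, then exposed 48 h to test chemical in 0.1% DMSO. Progesterone in medium quantified by HPLC-MS/MS after MTBE extraction; viability checked by MTT in same wells.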

Read-out in test [2]: Tumor necrosis factor receptor superfamily member 6 (Homo sapiens) (UniProt P25445)
Put plainly: LTEA_HepaRG_FAS: Life Technologies and Expression Analysis (LTEA) Assay for Fas cell surface death receptor (FAS) using HepaRG (AID 2283447). The settings on record: mRNA level, 48 h; actives raise or lower the signal. Summed up:
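FAS transcript level was measured by TaqMan qRT-PCR against three housekeeping genes after 48 h chemical exposure. Cells were HepaRG, 0.5% DMSO vehicle, with a top concentration of 100 uM and half-log dilutions over eight points, in duplicate.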

Read-out in test [3]: Fatty acid synthase (Homo sapiens) (UniProt P49327)
Put plainly: LTEA_HepaRG_FASN: Life Technologies and Expression Analysis (LTEA) Assay for Fatty Acid Synthase (FASN) using HepaRG (AID 2283448). Conditions: mRNA level, 48 h; actives raise or lower the signal. Summed up:
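FASN transcript measured by TaqMan qRT-PCR, normalised to three housekeeping genes, after 48 h chemical exposure of HepaRG cells. Eight-point half-log series from 100 uM in 0.5% DMSO, duplicates; gain or loss fitted against vehicle.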

Read-out in test [4]: Cyclin D2 (CCND2), CCND2 (gene 894)
The test can be described thus: LTEA_HepaRG_CCND2: Life Technologies and Expression Analysis (LTEA) Assay for Cyclin D2 (CCND2) using HepaRG (AID 2283449). The settings on record: mRNA level, 48 h; actives raise or lower the signal. The gist of the method: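 CCND2 transcript levels, quantified by qRT-PCR and normalised to three housekeeping genes, were fitted bidirectionally against 0.5% DMSO. HepaRG cultures were dosed 48 h in duplicate with an 8-point half-log series up to 100 uM.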

Read-out in test [5]: Cyclin Dependent Kinase Inhibitor 1A (CDKN1A), CDKN1A (gene 1026)
The test can be described thus: LTEA_HepaRG_CDKN1A: Life Technologies and Expression Analysis (LTEA) Assay for Cyclin Dependent Kinase Inhibitor 1A (CDKN1A) using HepaRG (AID 2283450). The settings on record: mRNA level, 48 h; actives raise or lower the signal. The gist of the method: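 Differentiated HepaRG cells in serum-free induction medium, exposed 48 h in duplicate to eight half-log concentrations up to 100 uM in 0.5% DMSO. mRNA measured by TaqMan qRT-PCR, normalized to ACTB, GAPDH, POLR2A; bidirectional fit versus DMSO.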

Read-out in test [6]: Cyclin D1 (CCND1), CCND1 (gene 595)
The test can be described thus: LTEA_HepaRG_CCND1: Life Technologies and Expression Analysis (LTEA) Assay for Cyclin D1 (CCND1) using HepaRG (AID 2283451). The settings on record: mRNA level, 48 h; actives raise or lower the signal. The gist of the method: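 Differentiated HepaRG cells exposed 48 h in serum-free induction medium to eight half-log concentrations from 100 uM top, 0.5% DMSO, duplicates. CCND1 mRNA measured by Fluidigm TaqMan qRT-PCR, normalised to ACTB, GAPDH, POLR2A; bidirectional fit.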

Read-out in test [7]: catalase (CAT), CAT (gene 847)
Put plainly: LTEA_HepaRG_CAT: Life Technologies and Expression Analysis (LTEA) Assay for catalase (CAT) using HepaRG (AID 2283452). Conditions: mRNA level, 48 h; actives raise or lower the signal. Summed up: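 Expression of CAT was quantified by TaqMan qRT-PCR with ACTB/GAPDH/POLR2A normalization after 48 h chemical exposure of HepaRG. Eight-point half-log series, top 100 uM, in 0.5% DMSO; gain or loss fitted against vehicle.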

Read-out in test [8]: flavin-containing dimethylaniline monooxygenases 3 (FMO3), FMO3 (gene 2328)
The test can be described thus: LTEA_HepaRG_FMO3: Life Technologies and Expression Analysis (LTEA) Assay for flavin-containing dimethylaniline monooxygenases 3 (FMO3) using HepaRG (AID 2283453). Conditions: mRNA level, 48 h; actives raise or lower the signal. Summed up: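 FMO3 transcript quantified by TaqMan qRT-PCR against three housekeeping genes after 48 h chemical exposure of HepaRG cells. Eight-point half-log series, top 100 uM, 0.5% DMSO vehicle; phenobarbital 1mM induction control; up- or down-regulation fitted.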

Read-out in test [9]: CFLAR gene, CFLAR (gene 8837)
Put plainly: LTEA_HepaRG_CFLAR: Life Technologies and Expression Analysis (LTEA) Assay for CFLAR gene using HepaRG (AID 2283455). Conditions: mRNA level, 48 h; actives raise or lower the signal. The gist of the method:
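Transcript level by qRT-PCR (normalized to ACTB, GAPDH and POLR2A) after 48 h chemical exposure of HepaRG cells, top concentration 100 uM with half-log steps, 0.5% DMSO vehicle, duplicates; fitted bidirectionally against DMSO baseline.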

Read-out in test [10]: Forkhead box O1 (FOXO1), FOXO1 (gene 2308)
The test can be described thus: LTEA_HepaRG_FOXO1: Life Technologies and Expression Analysis (LTEA) Assay for Forkhead box O1 (FOXO1) using HepaRG (AID 2283456). Conditions: mRNA level, 48 h; actives raise or lower the signal. Summed up:
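FOXO1 transcript quantified by qRT-PCR after 48 h chemical exposure (top 100 uM, half-log steps, 0.5% DMSO) of HepaRG cells, housekeeping-normalized (ACTB/GAPDH/POLR2A). Changes fitted in both directions relative to vehicle.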

Read-out in test [11]: Forkhead box O3 (FOXO3), FOXO3 (gene 2309)
Put plainly: LTEA_HepaRG_FOXO3: Life Technologies and Expression Analysis (LTEA) Assay for Forkhead box O3 (FOXO3) using HepaRG (AID 2283459). Conditions: mRNA level, 48 h; actives raise or lower the signal. The gist of the method: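 FOXO3 transcript measured by qRT-PCR (normalized to ACTB, GAPDH, POLR2A) after 48 h exposure of HepaRG cells in serum-free induction medium. Duplicates, eight half-log concentrations up to 100 uM, 0.5% DMSO; gain or loss fitted against DMSO.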

Read-out in test [12]: ABC Transporter (ABCB1), ABCB1 (gene 5243)
The test can be described thus: LTEA_HepaRG_ABCB1: Life Technologies and Expression Analysis (LTEA) Assay for ABC Transporter (ABCB1) using HepaRG (AID 2283460). Conditions: mRNA level, 48 h; actives raise or lower the signal. The gist of the method:
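ABCB1 transcript level measured by TaqMan qRT-PCR against three housekeeping genes after 48 h chemical exposure of differentiated HepaRG cells. Top concentration 100 uM, half-log steps, eight points, 0.5% DMSO vehicle; bidirectional fit relative to DMSO.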

Read-out in test [13]: growth arrest and DNA damage 45 (GADD45B), GADD45B (gene 4616)
Put plainly: LTEA_HepaRG_GADD45B: Life Technologies and Expression Analysis (LTEA) Assay for growth arrest and DNA damage 45 (GADD45B) using HepaRG (AID 2283461). Conditions: mRNA level, 48 h; actives raise or lower the signal. Summed up:
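Differentiated human HepaRG cells in serum-free induction medium exposed 48 h in duplicate to eight concentrations, top 100 uM, half-log steps, 0.5% DMSO. GADD45B mRNA by TaqMan qRT-PCR, normalized to ACTB, GAPDH, POLR2A; bidirectional fit versus DMSO.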

Read-out in test [14]: ABC Transporter (ABCB11), ABCB11 (gene 8647)
Put plainly: LTEA_HepaRG_ABCB11: Life Technologies and Expression Analysis (LTEA) Assay for ABC Transporter (ABCB11) using HepaRG (AID 2283463). The settings on record: mRNA level, 48 h; actives raise or lower the signal. The gist of the method:
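ABCB11 transcript levels quantified by TaqMan qRT-PCR against three housekeeping genes after 48 h chemical exposure of HepaRG cultures. Concentrations up to 100 uM in half-log steps, 0.5% DMSO vehicle; both induction and suppression scored.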

Read-out in test [15]: Cytochrome P450 (CYP1A1), CYP1A1 (gene 1543)
Put plainly: LTEA_HepaRG_CYP1A1: Life Technologies and Expression Analysis (LTEA) Assay for Cytochrome P450 (CYP1A1) using HepaRG (AID 2283454). Conditions: mRNA level, 48 h; actives raise or lower the signal. Summed up: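 Differentiated human HepaRG cells, after 48 h plating, exposed in duplicate for 48 h in serum-free induction medium to 8 half-log concentrations up to 100 uM in 0.5% DMSO. CYP1A1 mRNA by qRT-PCR, normalized to ACTB/GAPDH/POLR2A; bidirectional fit versus DMSO.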

Read-out in test [16]: growth arrest and DNA damage 45 (GADD45A), GADD45A (gene 1647)
The test can be described thus: LTEA_HepaRG_GADD45A: Life Technologies and Expression Analysis (LTEA) Assay for growth arrest and DNA damage 45 (GADD45A) using HepaRG (AID 2283458). The settings on record: mRNA level, 48 h; actives raise or lower the signal. Summed up:
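GADD45A expression was measured by TaqMan qRT-PCR against three housekeeping genes (ACTB, GAPDH, POLR2A) after 48 h treatment of HepaRG cells. Eight-point half-log series up to 100 uM in 0.5% DMSO, run in duplicate.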

Calls of active or inactive are those of the source. How the source made its calls: active means hit-call score of the fitted dose curve at least 0.9, where 1 is the maximum; inactive means score below 0.9.

Sequence of Fatty acid synthase (Homo sapiens) (P49327 whole entry, looked up): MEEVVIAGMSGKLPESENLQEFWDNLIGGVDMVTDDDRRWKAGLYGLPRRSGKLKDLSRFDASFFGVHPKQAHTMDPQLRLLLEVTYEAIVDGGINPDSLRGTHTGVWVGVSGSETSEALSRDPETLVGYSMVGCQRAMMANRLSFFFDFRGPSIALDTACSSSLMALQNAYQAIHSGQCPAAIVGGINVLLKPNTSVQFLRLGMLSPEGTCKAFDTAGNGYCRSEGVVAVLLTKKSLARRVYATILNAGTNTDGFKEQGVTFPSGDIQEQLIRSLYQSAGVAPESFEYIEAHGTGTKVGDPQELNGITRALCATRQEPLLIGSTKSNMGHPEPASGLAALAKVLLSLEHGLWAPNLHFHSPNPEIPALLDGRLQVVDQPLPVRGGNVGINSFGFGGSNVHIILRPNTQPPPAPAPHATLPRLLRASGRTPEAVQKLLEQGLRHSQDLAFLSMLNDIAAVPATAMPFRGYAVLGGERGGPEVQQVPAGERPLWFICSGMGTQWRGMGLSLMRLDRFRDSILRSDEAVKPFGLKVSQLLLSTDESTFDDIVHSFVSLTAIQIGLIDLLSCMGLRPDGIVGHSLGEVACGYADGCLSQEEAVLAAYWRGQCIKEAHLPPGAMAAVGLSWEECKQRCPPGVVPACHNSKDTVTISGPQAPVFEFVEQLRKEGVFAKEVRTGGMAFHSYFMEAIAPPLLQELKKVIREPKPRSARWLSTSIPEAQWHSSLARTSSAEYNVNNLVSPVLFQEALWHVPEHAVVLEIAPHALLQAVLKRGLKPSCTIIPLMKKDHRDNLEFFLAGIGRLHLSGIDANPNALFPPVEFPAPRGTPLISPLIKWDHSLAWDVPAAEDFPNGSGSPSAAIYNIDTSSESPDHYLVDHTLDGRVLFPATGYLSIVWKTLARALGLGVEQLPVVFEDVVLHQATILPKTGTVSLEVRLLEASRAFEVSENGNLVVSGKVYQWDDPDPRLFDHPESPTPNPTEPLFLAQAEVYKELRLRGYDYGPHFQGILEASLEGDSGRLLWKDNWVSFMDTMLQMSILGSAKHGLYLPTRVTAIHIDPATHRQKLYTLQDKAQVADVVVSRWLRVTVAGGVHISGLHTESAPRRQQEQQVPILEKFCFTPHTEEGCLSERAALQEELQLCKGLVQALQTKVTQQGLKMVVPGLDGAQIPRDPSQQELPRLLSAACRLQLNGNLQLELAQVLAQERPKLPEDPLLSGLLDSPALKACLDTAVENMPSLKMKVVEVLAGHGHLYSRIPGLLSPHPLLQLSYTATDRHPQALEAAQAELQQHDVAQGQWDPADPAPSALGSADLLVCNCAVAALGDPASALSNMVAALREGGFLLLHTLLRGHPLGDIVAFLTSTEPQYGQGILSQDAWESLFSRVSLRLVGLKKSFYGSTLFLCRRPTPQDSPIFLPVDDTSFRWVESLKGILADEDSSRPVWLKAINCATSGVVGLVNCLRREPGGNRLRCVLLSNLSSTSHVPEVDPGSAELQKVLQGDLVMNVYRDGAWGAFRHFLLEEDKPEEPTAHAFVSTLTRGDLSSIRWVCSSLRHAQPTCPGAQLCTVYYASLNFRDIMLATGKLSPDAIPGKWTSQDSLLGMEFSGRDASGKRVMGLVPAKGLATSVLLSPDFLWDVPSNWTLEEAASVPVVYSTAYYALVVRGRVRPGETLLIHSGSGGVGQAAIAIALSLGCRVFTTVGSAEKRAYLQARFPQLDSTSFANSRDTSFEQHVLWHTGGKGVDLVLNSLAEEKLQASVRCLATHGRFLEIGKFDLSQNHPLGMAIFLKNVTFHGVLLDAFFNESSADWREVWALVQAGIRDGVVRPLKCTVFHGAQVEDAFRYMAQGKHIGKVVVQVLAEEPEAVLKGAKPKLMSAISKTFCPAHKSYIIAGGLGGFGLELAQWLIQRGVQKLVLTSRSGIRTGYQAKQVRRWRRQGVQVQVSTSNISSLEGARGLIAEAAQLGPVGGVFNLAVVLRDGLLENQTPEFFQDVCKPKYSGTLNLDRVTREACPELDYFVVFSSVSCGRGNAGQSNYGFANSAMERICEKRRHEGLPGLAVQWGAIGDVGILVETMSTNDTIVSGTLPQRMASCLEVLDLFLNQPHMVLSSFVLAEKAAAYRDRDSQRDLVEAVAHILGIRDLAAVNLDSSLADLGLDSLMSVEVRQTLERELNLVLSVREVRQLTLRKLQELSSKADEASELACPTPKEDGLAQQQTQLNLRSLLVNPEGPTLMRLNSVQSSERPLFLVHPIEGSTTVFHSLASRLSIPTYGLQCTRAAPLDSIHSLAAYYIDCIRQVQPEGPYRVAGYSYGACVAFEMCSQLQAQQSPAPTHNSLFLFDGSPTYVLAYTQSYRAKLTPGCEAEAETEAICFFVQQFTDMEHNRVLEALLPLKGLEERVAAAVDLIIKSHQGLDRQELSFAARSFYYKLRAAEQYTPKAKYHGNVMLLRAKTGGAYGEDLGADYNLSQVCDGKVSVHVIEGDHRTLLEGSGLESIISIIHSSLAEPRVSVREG

In general, AC50 refers to the concentration at which the activity in the assay is half-maximal. In the case of `CCOC(=O)C(C)Oc1ccc(Oc2cnc3cc(Cl)ccc3n2)cc1` (stereo not drawn), the molecule was called inactive in test [1], in [2], in test [4], in test [5], in test [6] and in test [7]. Moreover, the result in test [9], in [10], in test [11], in test [12] and in test [13] was inactive. Also, the results for the AC50 in test [3], in [8] and in test [14] were 43 µM (active), 14 µM (active) and 1.93 µM (active), respectively.

In the case of `O=C(c1ccccc1)C1CCCCC1`, the call in test [2], in [3], in test [4], in test [5], in test [6] and in test [8] was inactive. Further, the result in test [9], in test [11], in test [12], in test [13] and in [14] was inactive.

Turning to `O=C(O)c1ccccc1`, the molecule was called inactive in test [2], in test [3], in test [4], in [5], in test [6] and in [8]. Besides, the result in test [9], in test [10], in test [11], in [12], in test [13] and in [14] was inactive.

Turning to `CCOC(=O)C(C)Oc1ccc(Oc2nc3ccc(Cl)cc3o2)cc1` (stereo not drawn), the outcome in test [2], in [3], in [5], in test [6], in test [8] and in test [9] was inactive. Also, the molecule was classed as inactive in test [11], in [12] and in test [13]. Further, the AC50 in test [14] was 9.92 µM (active).

For the molecule `CCCCC(CC)COC(=O)c1ccccc1C(=O)O` (stereo not drawn), the molecule was called inactive in [2], in test [3], in test [4], in test [5], in [6] and in test [8]. In addition, the result in test [9], in [11] and in [13] was inactive. Besides, the AC50 is 74.9 µM (active) in [12] and 41.9 µM (active) in [14].

As for `CCN(CC)C(=O)c1cccc(C)c1`, the molecule was classed as inactive in [2], in test [3], in [4], in test [5], in test [6] and in test [8]. Moreover, the result in test [9], in test [16], in test [11], in [12], in [13] and in [14] was inactive. The half-maximal activity concentration (AC50) in test [15] is 50 µM (active).

Turning to `CCCN(CCC)c1c([N+](=O)[O-])cc(C(F)(F)F)c(N)c1[N+](=O)[O-]`, the outcome in test [2], in test [5], in [6], in test [7], in [8] and in [9] was inactive. The molecule was called inactive in [13]. In addition, the AC50 in test [3] is 50 µM (active); in test [15], 9.51 µM (active); in [11], 50 µM (active); in [12], 18 µM (active); in test [14], 22 µM (active).
